The sample as a whole holds a higher share of hits than the screen did.
Sa helicase inh: blocks Staphylococcus aureus DNA helicase; purified S. aureus helicase, fluorescence unwinding assay; inhibition, % (no concentration beside the values); hit rate 0.05% among 120,000; in the data active = inhibition above about 25%, passing the limit was not always enough;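 note: 0% = mean of negative control wells and 100% = mean of positive control wells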
Sa growth 42C: inhibitors of Staphylococcus aureus growth at 42 °C. hit rate 0.53% among 170,000. S. aureus RN4220 growth, OD600, 20 h; active compounds read low. relative growth, % (concentration not given with the values);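 active = relative growth at most 50% at the other temperature and 20+ points below 30 °C, or under 10% at both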
An asterisk follows results filed as active; nt = no result given; ! = a repeat was not active.

SMILES | Sa helicase inh | Sa growth 42C
COCC1=C(C(=O)OC(C)OC(=O)OC(C)C)N2C(=O)[C@@H](NC(=O)/C(=N/OC)c3csc(N)n3)[C@H]2SC1 (stereo partly drawn) | nt | 37
CCN1C(C(=O)c2ccccc2)=C(OC(=O)c2ccc(Cl)cc2)c2ccccc2S1(=O)=O | nt | 53
CCn1cc(C(=O)O)c(=O)c2cc(F)c(N3CCN(C(=O)c4ccc(F)cc4)CC3)cc21 | 12 | 17
CCn1cc(C(=O)OCC(=O)NCc2ccco2)c(=O)c2ccc(C)nc21 | 6 | 76
CCCCc1ccc(Nc2cc(C)nc(-n3nc(C)cc3C)n2)cc1 | nt | 22
Cc1ccc2oc(-c3ccccc3)cc(=O)c2c1 | nt | 97
Cc1cn(C2CC(O)C(CO)O2)c(=O)[nH]c1=O (stereo not drawn) | 16 | 81
N#C/C(=C(/O)C1CC1)c1nc2ccccc2s1 | 8 | 149
COc1ccc(CNc2cc(C)nc3ccc(OC)cc23)cc1 | -11 | 75
COC(=O)/C(=C(/O)CSc1nnnn1C)c1nc2ccccc2[nH]1 | -7 | 105
CCn1cc(C(=O)O)c(=O)c2cc(F)c(N3CCNCC3)cc21 | nt | -0.1*
Oc1c(Cl)cc(Cl)cc1C(O)(C(F)(F)F)C(F)(F)F | 21 | 7.3*
CS(=O)(=O)c1ccc(C(O)[C@H](CF)NC(=O)C(Cl)Cl)cc1 (stereo partly drawn) | nt | -0.8*
CCn1c(=O)cc(SCC(=O)Nc2ccc(F)cc2)c2ccccc21 | -28 | 93
CNS(=O)(=O)c1cn(CC(=O)Nc2ccc(C)c(N(C)C)c2)cc1S(=O)(=O)NC | nt | 108
O=c1c(=NNc2nn[nH]n2)c(=O)c2ccccc12 | 11 | 1.4*
NC(=O)Cc1csc(N)n1 | 11 | 99
COCCN1COc2c(cc(Cl)c3cccnc23)C1 | 12 | 0.9*
CSc1nc(C)cc(Oc2ccc(=O)n(-c3ccccc3)n2)n1 | 2 | 105
CC(=O)Nc1ccc2c(c1)OCO2 | 16 | 138
CC(C)NS(=O)(=O)c1ccc(OCC(=O)N2CCN(c3cccc(Cl)c3)CC2)cc1 | nt | 104
CC(=O)N1CCN(c2ccc(Oc3ccnc4cc(Cl)ccc34)cc2)CC1 | 5 | 93
CNc1nc2ccccc2[nH]1 | -26 | 108
c1cc2cc(C3=NCCN3)ccc2cc1C1=NCCN1 | 46* | 100
CN1C(=O)/C(=C2\SC(N3CCCCCC3)=NC2=O)c2ccccc21 | 43* | 111
SMILES | Sa helicase inh | Sa growth 42C
CN(C)Cc1ccc2ccc3cccc4ccc1c2c34 | 50* | 69
CCCS(=O)(=O)c1nc(S(=O)(=O)c2ccc(C)cc2)c(NC(C)c2ccccc2)s1 (stereo not drawn) | nt | 107
CCCCn1cnc2cc(NCc3ccc(Br)cc3)ccc21 | 6 | 7.6*
CCc1ccc(OC(=O)/C=C/c2ccco2)cc1 | -2 | 106
COC(=O)[C@@H]1CC(=O)O[C@H](C)C/C=C/C=C/[C@H](O)[C@H](C)C[C@H](CC=O)[C@H](OC2O[C@H](C)[C@@H](OC3C[C@@](C)(O)[C@@H](OC(=O)CC(C)C)[C@H](C)O3)[C@H](N(C)C)[C@H]2O)[C@H]1OC (stereo partly drawn) | nt | -0.6*
CC(=O)Nc1ccc(C2Nc3cc(C)ccc3O2)cc1 (stereo not drawn) | nt | 78
CCOC(=O)c1c2c(n3ccccc13)C(=O)c1ccccc1C2=O | -9 | 9.7*
O=C1c2ccccc2C(=O)c2c1oc1c3c(ccc21)OCN(CCCn1ccnc1)C3 | 24 | 5.8*
O=C(Nc1ccccc1)Nc1c[nH]c2ccccc12 | -3 | 89
CC[C@H]1OC(=O)[C@H](C)[C@@H](O[C@H]2C[C@@](C)(OC)[C@@H](O)[C@H](C)O2)[C@H](C)[C@@H](O[C@@H]2O[C@H](C)C[C@H](N(C)C)[C@H]2O)C(C)(O)C[C@@H](C)CN(C)[C@H](C)[C@@H](O)[C@]1(C)O (stereo partly drawn) | nt | -0.4*
CS(=O)c1nc(-c2ccccc2)cc(C(F)(F)F)n1 (stereo not drawn) | 7 | -0.2*
O=C1c2ccccc2C(=O)c2sccc21 | -18 | 1.6*
CCCn1cnc2cc(NCc3ccncc3)ccc21 | 10 | 79
CCCCN1C(=O)C(O)(CC(=O)c2ccco2)c2cc(Br)ccc21 (stereo not drawn) | 1 | 90
COc1ccc(N2CC(NC(=O)NCc3ccc4c(c3)OCO4)CC2=O)cc1OC (stereo not drawn) | 4 | 107
Cc1oc(/N=C/c2ccccc2)c(C#N)c1C | 3 | 97
CCc1ccc(-n2c(=O)oc3ccc(Cl)cc3c2=O)cc1 | 7 | 46
O=C1C(=Cc2ccc(F)cc2)C(=O)c2ccccc21 | nt | 102
Oc1ccccc1CNc1ccc2c(c1)ncn2C1CCCCC1 | 6 | 109
CS(=O)(=O)c1ccc([C@@H](O)[C@@H](CF)NC(=O)C(Cl)Cl)cc1 | nt | -0.4*
CCN(CC)/N=N/c1[nH]nc2nc(C)cc(C)c12 | 10 | 7.2*
CCSC1=C(C#N)C2(CCCCC2)C(C#N)=C(N)N1 | 10 | 108
c1cncc(-c2nc(Nc3ccc4c(c3)OCO4)c3ccccc3n2)c1 | 1 | 46
COc1ccc(Nc2cc(C)c(C#N)c3nc4ccccc4n23)cc1 | 8 | 93
Cc1ccc(S(=O)(=O)NC(=O)Oc2cccc3cccnc23)cc1 | 8 | 0.2*
SMILES | Sa helicase inh | Sa growth 42C
CCc1ccc(OCc2nc(-c3ccc(-n4cccc4)cc3)no2)cc1 | nt | 102
CC(=O)Nc1ccc(S(=O)(=O)c2cc(OC(=O)c3ccco3)ccc2OC(=O)c2ccco2)cc1 | 10 | 93
CCOC(=O)c1nc(NC(C)C)c2ccccc2n1 | 12 | 103
COC(=O)c1sccc1OC(=O)c1ccc(C(C)(C)C)cc1 | nt | 106
CC1(C)S[C@@H]2[C@H](NC(=O)[C@H](NC(=O)N3CCNC3=O)c3ccccc3)C(=O)N2C1C(=O)O (stereo partly drawn) | nt | -1.3*
COc1ccc(-c2noc(=O)[nH]2)cc1 | 15 | 87
CCOc1ccc2ccccc2c1C=C1C(=O)N(C)C(=S)N(C)C1=O | 12 | 89
CC(=O)Oc1ccccc1C(=O)Nc1ccc(C(N)=O)cc1 | 13 | 103
COc1ccc(CCC(O)C2(O)CCCCC2)cc1 (stereo not drawn) | 15 | 91
N[C@@H](C(=O)N[C@@H]1C(=O)N2C(C(=O)O)=C(Cl)CS[C@H]12)c1ccccc1 | nt | -0.9*
O=C(COC(=O)C1(c2ccccc2)CC1)Nc1nnc(-c2ccccc2)o1 | 13 | -0.5*
CC(=O)Nc1ccccc1-c1nc2ccccc2[nH]c1=O | 8 | 122
Cc1cccc(-n2nnnc2S(C)(=O)=O)c1 | nt | -0.6*
C=CC1=C(C(=O)O)N2C(=O)[C@@H](NC(=O)C(=NO)c3csc(N)n3)[C@H]2SC1 | nt | -0.1*
O=C(Oc1cccc2cccnc12)c1cccc(F)c1 | 9 | 1.6*
O=C(Cc1nnc(-c2ccc(Br)cc2)o1)NC1CCCCCC1 | -26 | 111
O=c1oc2ccccc2c(O)c1Cc1cc(Cl)c2cccnc2c1O | -15 | 128

Source: PubChem BioAssay
